Data: PubChem BioAssay (EPA / NIEHS)
Records with an inconclusive call do not appear. Activity calls are given as the source filed them. How the source made its calls, unless noted: active means hit-call score of the fitted dose curve at least 0.9, where 1 is the maximum; inactive means score below 0.9.

Assays:
[1] = TOX21_p53_BLA_p2_viability: Viability Assessment in the Tox21 HCT-116 p53 Agonism Beta-lactamase Assay, Phase 2 (AID 2283591; active means hit-call score of the fitted dose curve at least 0.9, where 1 is the maximum;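 further: compound exposure lasted 16 h at 37 °C; actives lower the ATP signal meaning cytotoxicity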)
In short: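 HCT116 p53-bla cells, 4000/well, dosed after 5 h plating (217-fold dilution of DMSO stocks) and incubated 16 h at 37C. Viability taken as cellular ATP by CellTiter-Glo luminescence after 30 min RT; signal loss marks cytotoxicity.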

[2] = TOX21_p53_BLA_p3_viability: Viability Assessment in the Tox21 HCT-116 p53 Agonism Beta-lactamase Assay, Phase 3 (AID 2283593; active means hit-call score of the fitted dose curve at least 0.9, where 1 is the maximum;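 further: cells exposed to compound for 16 h before reading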)
In short: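 HCT116 cells, 4000/well, dosed 5 h after plating by pin transfer (217-fold dilution from DMSO stock) and incubated 16 h at 37C, 5% CO2. Viability read as ATP luminescence with CellTiter-Glo after 30 min at room temperature.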

[3] = target: Cellular tumor antigen p53 (Homo sapiens) (UniProt P04637); test: TOX21_p53_BLA_p3_ratio: Tox21 HCT-116 p53 Agonism Beta-lactamase Assay, Ratio, Phase 3 (AID 2283596; active means hit-call score of the fitted dose curve at least 0.9, where 1 is the maximum)
Sequence of Cellular tumor antigen p53 (Homo sapiens) (P04637 whole entry, looked up): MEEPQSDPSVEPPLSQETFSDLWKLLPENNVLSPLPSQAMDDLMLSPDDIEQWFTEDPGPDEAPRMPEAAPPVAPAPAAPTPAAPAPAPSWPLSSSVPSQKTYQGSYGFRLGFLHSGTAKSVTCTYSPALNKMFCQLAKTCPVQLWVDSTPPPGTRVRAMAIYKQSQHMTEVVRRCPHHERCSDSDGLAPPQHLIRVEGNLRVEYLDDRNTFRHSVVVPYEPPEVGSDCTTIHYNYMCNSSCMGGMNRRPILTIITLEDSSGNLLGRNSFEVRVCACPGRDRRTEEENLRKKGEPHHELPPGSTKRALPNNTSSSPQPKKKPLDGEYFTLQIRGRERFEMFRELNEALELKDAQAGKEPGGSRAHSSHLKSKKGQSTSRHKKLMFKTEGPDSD
In short: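 Cells were seeded at 4000/well, rested 5 h at 37C, then dosed with DMSO compound solutions (217-fold dilution) for 16 h. CCF4-AM substrate was loaded for 2 h at room temperature, and the 460/530 nm emission ratio was fitted for gain of signal versus DMSO.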

[4] = TOX21_p53_BLA_p4_viability: Viability Assessment in the Tox21 HCT-116 p53 Agonism Beta-lactamase Assay, Phase 4 (AID 2283597; active means hit-call score of the fitted dose curve at least 0.9, where 1 is the maximum;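 further: hits lower the luminescence signal meaning cytotoxicity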)
In short: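 Cytotoxicity as reduced cellular ATP (CellTiter-Glo luminescence, 30 min room temperature), measured in the same wells following the CCF4 FRET p53 reading. Human HCT-116 cells received compounds in DMSO (217-fold dilution) for 16 h.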

[5] = target: Cellular tumor antigen p53 (Homo sapiens) (UniProt P04637); test: TOX21_p53_BLA_p5_ratio: Tox21 HCT-116 p53 Agonism Beta-lactamase Assay, Ratio, Phase 5 (AID 2283599; active means hit-call score of the fitted dose curve at least 0.9, where 1 is the maximum)
In short: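 HCT-116 p53-bla cells (4000/well) plated 5 h, dosed with compound (217-fold DMSO dilution) for 16 h at 37 C; CCF4-AM substrate 2 h at room temperature. Activity is the 460/530 nm emission ratio (405 nm excitation), fitted in gain-of-signal direction versus DMSO.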

[6] = TOX21_p53_BLA_p5_viability: Viability Assessment in the Tox21 HCT-116 p53 Agonism Beta-lactamase Assay, Phase 5 (AID 2283600; active means hit-call score of the fitted dose curve at least 0.9, where 1 is the maximum)
In short: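 Viability came from CellTiter-Glo ATP luminescence, read after 30 min at room temperature. Before this, HCT-116 p53-bla cells (4000/well) had 16 hours of compound exposure at 37C, with DMSO stocks diluted 217-fold on transfer.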

[7] = target: Cellular tumor antigen p53 (Homo sapiens) (UniProt P04637); test: TOX21_p53_BLA_p4_ratio: Tox21 HCT-116 p53 Agonism Beta-lactamase Assay, Ratio, Phase 4 (AID 2283601; active means hit-call score of the fitted dose curve at least 0.9, where 1 is the maximum)
In short: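 HCT-116 p53 beta-lactamase reporter cells (4000/well) preincubated 5 h, then compound (217-fold dilution of DMSO stock) for 16 h at 37C. CCF4-AM substrate added 2 h at room temperature; 460/530 nm emission ratio fitted upward versus DMSO.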

[8] = CCTE_Shafer_MEA_dev_firing_rate_mean: CCTE's Neural Network Formation Assay for Mean Firing Rate, Shafer Lab (AID 2284031)
In short: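 Extracellular spike frequency, AUC over DIV 5–12 recordings, in rat cortical neuron MEA cultures dosed from plating; loss direction vs DMSO.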

[9] = CCTE_Shafer_MEA_dev_per_burst_spike_percent: CCTE's Neural Network Formation Assay for Percent of Spikes in a Burst, Shafer Lab (AID 2284032);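 further: fitted as a decrease in burst spike percentage below DMSO baseline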
In short: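 Value is trapezoidal AUC over recordings on days 5, 7, 9 and 12 of the well-mean fraction of spikes falling in single-electrode bursts; rat cortical cultures exposed continuously from plating, treatment renewed DIV 5 and 9, fitted downward against DMSO.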

[10] = CCTE_Shafer_MEA_dev_active_electrodes_number: CCTE's Neural Network Formation Assay for Number of Active Electrodes, Shafer Lab (AID 2284040; active means hit-call score of the fitted dose curve at least 0.9, where 1 is the maximum;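 further: potency for loss of active electrodes versus DMSO so lower counts are hits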)
In short: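 Developing rat cortical networks on MEAs, exposed DIV 0–12. Value is the AUC of active-electrode counts (≥5 spikes/min) from days 5, 7, 9, 12, relative to DMSO.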

[11] = CCTE_Shafer_MEA_dev_burst_rate: CCTE's Neural Network Formation Assay for Burst Rate, Shafer Lab (AID 2284042)
In short: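 Developmental network assay measuring how 12-day exposure of rat cortical neuron cultures alters bursting on extracellular MEA recordings. Values are AUC of well-mean burst rate across four recording days, relative to DMSO vehicle.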

[12] = CCTE_Shafer_MEA_dev_bursting_electrodes_number: CCTE's Neural Network Formation Assay for Number of Bursting Electrodes, Shafer Lab (AID 2284043; active means hit-call score of the fitted dose curve at least 0.9, where 1 is the maximum;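 further: potency is for loss of bursting electrodes relative to DMSO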)
In short: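 Rat cortical primary neurons, 48-well MEA, 16 electrodes/well; dosing DIV 0–12, re-dosed with full media change DIV 5, 9. Recordings DIV 5/7/9/12, AxIS adaptive spike detector; bursting electrode = ≥1 burst/2 min. AUC across days; loss of signal vs DMSO.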

[13] = CCTE_Shafer_MEA_dev_per_burst_interspike_interval: CCTE's Neural Network Formation Assay for Burst Interspike Interval, Shafer Lab (AID 2284044)
In short: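 Mean interspike interval within single-electrode bursts, averaged over bursting electrodes, from rat cortical cultures on MEA plates recorded on days 5, 7, 9 and 12. Continuous compound exposure from plating; trapezoidal AUC fitted downward relative to DMSO.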

[14] = CCTE_Shafer_MEA_dev_burst_duration_mean: CCTE's Neural Network Formation Assay for Mean Burst Duration, Shafer Lab (AID 2284045)
In short: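 Rat cortical cultures, 1.5 x 10^5 cells/well with laminin drop; continuous dosing days 0–12, media plus treatment refreshed DIV 5, 9. AxIS adaptive spike detection; mean single-electrode burst duration, AUC over four recordings, negative direction vs DMSO.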

[15] = CCTE_Shafer_MEA_dev_interburst_interval_mean: CCTE's Neural Network Formation Assay for Mean Interburst Interval, Shafer Lab (AID 2284046);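 further: well-mean interburst interval of bursting electrodes as AUC over four recording days; curve fitted for decrease in interburst interval relative to DMSO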
In short: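 Network formation assay in primary rat cortical cultures, exposed from DIV 0 to 12. Mean interburst interval per well, integrated as AUC over four recordings.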

[16] = CCTE_Shafer_MEA_dev_inter_network_spike_interval_mean: CCTE's Neural Network Formation Assay for Mean Inter-network Spike Interval, Shafer Lab (AID 2284047)
In short: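 Compound was given at plating to primary rat cortical neurons and renewed with full medium changes on DIV 5 and 9. Extracellular activity was recorded on days 5, 7, 9, 12; AUC values were fitted for loss relative to DMSO control.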

[17] = CCTE_Shafer_MEA_dev_network_spike_number: CCTE's Neural Network Formation Assay for Number of Network Spikes, Shafer Lab (AID 2284048);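 further: synchronized bursts across electrodes counted on days 5 7 9 12 and integrated as AUC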
In short: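 Rat cortical primary cultures on 48-well MEA (16 electrodes/well); continuous exposure DIV 0–12, full medium and treatment exchange DIV 5, 9. Readout: network spike count, AxIS adaptive detection, recordings DIV 5/7/9/12 collapsed to AUC; loss-of-signal fit, DMSO baseline.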

[18] = CCTE_Shafer_MEA_dev_network_spike_peak: CCTE's Neural Network Formation Assay for Mean Number of Electrodes in Network Spike, Shafer Lab (AID 2284049);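 further: fitted for loss of signal meaning fewer electrodes in network spikes than DMSO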
In short: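 Network-spike peak electrode count from recordings on days 5, 7, 9 and 12 was combined as trapezoidal area under the curve. Rat cortical cultures were treated continuously from plating, with compound renewed at each feed (DIV 5, 9); fits versus DMSO.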

[19] = CCTE_Shafer_MEA_dev_spike_duration_mean: CCTE's Neural Network Formation Assay for Mean Spike Duration, Shafer Lab (AID 2284051);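 further: mean network spike duration pooled as area under curve over DIV 5 to 12 recordings; potency for a decrease in mean network spike duration versus DMSO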
In short: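 With DMSO as baseline, loss of mean network spike duration was scored from extracellular recordings of rat cortical neurons on MEA plates. Exposure spanned plating to DIV 12; the four recording days were collapsed into one AUC value.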

[20] = CCTE_Shafer_MEA_dev_network_spike_duration_std: CCTE's Neural Network Formation Assay for Standard Deviation of Network Spike Duration, Shafer Lab (AID 2284052);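 further: area under curve of spike duration SD across recording days 5 to 12; hits are decreases in network spike duration SD versus DMSO vehicle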
In short: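 Developing networks of rat cortical neurons were exposed over twelve days in vitro on 48-well MEA plates. Trapezoidal AUC of recordings (DIV 5–12) was analysed for signal loss relative to DMSO vehicle.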

[21] = CCTE_Shafer_MEA_dev_per_network_spike_spike_number_mean: CCTE's Neural Network Formation Assay for Mean Number of Spikes in a Network Spike, Shafer Lab (AID 2284053);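 further: fitted as decrease in spikes per network spike relative to DMSO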
In short: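 First, rat cortical cells (1.5 x 10^5/well) were seeded onto MEA wells; second, dosing began at plating and was refreshed on DIV 5 and 9; finally, network-spike spike counts across DIV 5–12 were summarized as AUC.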

[22] = CCTE_Shafer_MEA_dev_per_network_spike_spike_percent: CCTE's Neural Network Formation Assay for Percent of Spikes in a Network Spike, Shafer Lab (AID 2284054)
In short: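 Read-out: percent of spikes falling in a 0.05 s window at network-spike peak, from spontaneous MEA recordings on days 5, 7, 9 and 12; trapezoidal AUC; loss of signal versus DMSO. Rat cortical cultures, compound present throughout.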

[23] = UKN5_HCS_SBAD2_cell_viability: Viability Assessment in the University of Konstanz (UKN) Leist Lab Neurite Outgrowth Assay in human iPSC-derived immature Dorsal Root Ganglia Neurons (UKN5) (AID 2284056)
In short: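 iPSC-derived immature peripheral neurons (SBAD2) seeded on Matrigel with CHIR99021, SU5402 and DAPT, dosed 1 h later for 24 h. Viability from Hoechst H-33342 and calcein-AM live staining, high-content imaging; bidirectional fit versus DMSO.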

Measured: AC50

Brc1ccc(Oc2cc(Br)c(Br)cc2Br)c(Br)c1
active: [9] 13.2 µM | [10] 14.1 µM | [12] 13.6 µM | [18] 10 µM | [19] 10 µM | [21] 10 µM | [22] 13.5 µM
inactive: all other assays above
